According to the supplement of paper PMC6555819:

The sequences below were run on PPARg:RXRa IVT, anti-PPARg (NR concentration 270 nM, RXRa partner concentration 90 nM) (assay: PBM binding z-score (relative to random genomic background probes); higher = stronger binding; sequences stand for … in GC…GCGATTGACAGCGTAGAATGAAGG).
How it was run: (§1)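 Custom Agilent 4×180K protein-binding microarrays carried double-stranded probes. Their 34-nt variable regions held direct-repeat seeds, single-nucleotide variants, half-site ablations and random human genomic background sequences. Arrays were incubated 1 h with ligand-free nuclear receptor dimers in PBS pH 7.4, 2% milk, 0.02% Triton X-100, 1 mM DTT, 0.2 mg/mL BSA and 0.4 mg/ml salmon testes DNA. Antibodies against each partner (one per run) detected binding, and scanned fluorescence was regression-normalized. Binding z-scores use random background probes as reference.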
CATACAGGTTCAGCTAGGCCAGAGTAGGGACGGC was tested, and the PBM binding z-score was 0.213. In the case of TCGAGTAGGTTAGTCGGTGCATTCAGCCAACATA, the PBM binding z-score is reported as 1.93. For CAACCTAGGTCACAGAGGTCAAAGTCCGTGCGTA, the PBM binding z-score was 5.9. In the case of ATACCAAGGTGATGGTGAGGTCGTTGATACTAAC, the PBM binding z-score is reported as 1.12. ATCTCTAGGTAACCAACTTCAGTGAATGCCGAAC showed a PBM binding z-score of 2.98. For CGGCAAAGTTCAAGGTAACGTAACAGAAAGCAGC, the PBM binding z-score was 1.56. Sequence CCTGCTTGGTCAATGGTCAGCTAAAGCAGCTCGC has a PBM binding z-score of -0.107. For CGTCCAAGGTCAGAGAGATCAGTGAATGCCGAGT, the PBM binding z-score was 2.11. With ACAGGCAGGTGAGTGAAGGTAACTCAGCTGGACG the PBM binding z-score was 0.264. TCTAGCGGGCCAGAGGGTCACTCAAGAGGTACGG showed a PBM binding z-score of 0.801. TCTATTAGCTGAAGGGCAACCGACGAGTCCGTTT was tested, and the PBM binding z-score was 0.162. For TCTTGTAGATCAATAGACGTTAAGAAAGTGCGCT, the PBM binding z-score was 0.361. CCTACTGGGCCACAAAAGGTCATTGATTCAGTGA showed a PBM binding z-score of 5.41. For TAGCCTAGGGCAGATCGGGCCAGTATACGCTATA, the PBM binding z-score was -0.145. With CCTTACGGGTCAAGGTTACAGCACGGGTGGTACG the PBM binding z-score was 3.96. Work on CTTACTGGGCCAAAAAGGTCATTGATGCCGATAA yielded a PBM binding z-score of 5.95. With CATACAAGGTCAGCTAGGCCAGAGTAGGGACGGC the PBM binding z-score was 3.08. In the case of CCGGCTGGGGCAAGGTTACCATAACGCACAGCCA, the PBM binding z-score is reported as 0.466. GCAGACAGGTGAAGCGCAGGTAACTCAGGGTGGC showed a PBM binding z-score of 0.226. AGTCAAAGTTCACTAGGTAAAGTAAGATTCAGCT gave a PBM binding z-score of 4.56. In the case of CGTCCAAGGTCAAGGTCAGGGAAAGAGACTCGAA, the PBM binding z-score is reported as 5.09. For CAAACTAGGTCACCGGAATGTCAAAGTCCGCATG, the PBM binding z-score was 9.1. TGAATGAGGTTAAAGATAAGGGAACGTGGCGTCG gave a PBM binding z-score of 2.62. For ATCGAAAGGTCGTCAGGTGAGTATACAGAAAGGC, the PBM binding z-score was 2.18. TCTATTAGTTGAAGGGCATCCGACGAGTCCGTTT showed a PBM binding z-score of 0.399. CGTAAAAGTTCAAGGTAACGTAACAGAAAGCAGC was tested, and the PBM binding z-score was 1.62. TCAGAGAGGTGAAGGTAACTCAGGTACGCAGTCG gave a PBM binding z-score of 2.38. Work on ATCTCTAGGTAAAGTGCAGTGAAAGATCGATAGA yielded a PBM binding z-score of 1.95. For ATCTCTAGGTAAAAGGTCAGTGAATCCCGAGGAT, the PBM binding z-score was 5.64. With TGAATGAGGTTATAGGATCAGGGAACGTTGCAAA the PBM binding z-score was 2.21. TGAATGAGGTTAGAGATCAGGGAACGTGGCGTCG was tested, and the PBM binding z-score was 2.14. Sequence CGTCCATGGTCAGAGAGGTCAGTGAATGCCGAGT has a PBM binding z-score of 0.857. For TCTGCTAGTTCAACGATGGTCAGCTAATCTGCTA, the PBM binding z-score was -0.112. With GATACAGGATCAAGGCCAGAGTACGCGTATTGAT the PBM binding z-score was -0.0749. Work on CATACTGGGCCATTCAGAGGTCATTGATCATATG yielded a PBM binding z-score of 3.89. In the case of ATCTCTAGGTAAACTTCAGTGAAAGATCGATAGA, the PBM binding z-score is reported as 2.02. For TCGAGTAGGTTAGTCGGGGAATTCAGCCAACATA, the PBM binding z-score was 1.62. CTACCAAGTTGAACAAGGTCGTTGATTACTATTC showed a PBM binding z-score of 0.688. In the case of GCTGCTAGGTCAGGTTGGACAGCTAACGGGTACG, the PBM binding z-score is reported as 2.18. With AATACAGGGTCACCGTAGGCCAGAGTACGCACAG the PBM binding z-score was 4.88.

These sequences were tested on PPARg DBDmut:RXRa IVT, anti-PPARg (DBD mutation: PPARg1 K132A/R137A, NR concentration 270 nM, RXRa partner concentration 90 nM) in the same assay as above.
How it was run: as §1
For CATACAGGTTCAGCTAGGCCAGAGTAGGGACGGC, the PBM binding z-score was 0.171. With TCGAGTAGGTTAGTCGGTGCATTCAGCCAACATA the PBM binding z-score was -0.29. CAACCTAGGTCACAGAGGTCAAAGTCCGTGCGTA gave a PBM binding z-score of 0.378. In the case of ATACCAAGGTGATGGTGAGGTCGTTGATACTAAC, the PBM binding z-score is reported as 0.793. ATCTCTAGGTAACCAACTTCAGTGAATGCCGAAC was tested, and the PBM binding z-score was 1.39. In the case of CGGCAAAGTTCAAGGTAACGTAACAGAAAGCAGC, the PBM binding z-score is reported as -1.51. Work on CCTGCTTGGTCAATGGTCAGCTAAAGCAGCTCGC yielded a PBM binding z-score of -1.05. CGTCCAAGGTCAGAGAGATCAGTGAATGCCGAGT gave a PBM binding z-score of 0.0329. In the case of ACAGGCAGGTGAGTGAAGGTAACTCAGCTGGACG, the PBM binding z-score is reported as -0.867. TCTAGCGGGCCAGAGGGTCACTCAAGAGGTACGG gave a PBM binding z-score of -0.857. For TCTATTAGCTGAAGGGCAACCGACGAGTCCGTTT, the PBM binding z-score was 0.664. TCTTGTAGATCAATAGACGTTAAGAAAGTGCGCT showed a PBM binding z-score of 0.093. CCTACTGGGCCACAAAAGGTCATTGATTCAGTGA was tested, and the PBM binding z-score was 0.516. Sequence TAGCCTAGGGCAGATCGGGCCAGTATACGCTATA has a PBM binding z-score of -0.91. CCTTACGGGTCAAGGTTACAGCACGGGTGGTACG gave a PBM binding z-score of 0.601. In the case of CTTACTGGGCCAAAAAGGTCATTGATGCCGATAA, the PBM binding z-score is reported as 2.51. Sequence CATACAAGGTCAGCTAGGCCAGAGTAGGGACGGC has a PBM binding z-score of 1.69. CCGGCTGGGGCAAGGTTACCATAACGCACAGCCA showed a PBM binding z-score of -1. Work on GCAGACAGGTGAAGCGCAGGTAACTCAGGGTGGC yielded a PBM binding z-score of -0.748. AGTCAAAGTTCACTAGGTAAAGTAAGATTCAGCT showed a PBM binding z-score of 0.983. CGTCCAAGGTCAAGGTCAGGGAAAGAGACTCGAA gave a PBM binding z-score of 0.821. Work on CAAACTAGGTCACCGGAATGTCAAAGTCCGCATG yielded a PBM binding z-score of 5.11. In the case of TGAATGAGGTTAAAGATAAGGGAACGTGGCGTCG, the PBM binding z-score is reported as 1.71. For ATCGAAAGGTCGTCAGGTGAGTATACAGAAAGGC, the PBM binding z-score was 2.81. In the case of TCTATTAGTTGAAGGGCATCCGACGAGTCCGTTT, the PBM binding z-score is reported as 0.276. CGTAAAAGTTCAAGGTAACGTAACAGAAAGCAGC gave a PBM binding z-score of 1.87. Work on TCAGAGAGGTGAAGGTAACTCAGGTACGCAGTCG yielded a PBM binding z-score of 0.0231. For ATCTCTAGGTAAAGTGCAGTGAAAGATCGATAGA, the PBM binding z-score was 0.431. For ATCTCTAGGTAAAAGGTCAGTGAATCCCGAGGAT, the PBM binding z-score was 1.49. TGAATGAGGTTATAGGATCAGGGAACGTTGCAAA gave a PBM binding z-score of 0.833. With TGAATGAGGTTAGAGATCAGGGAACGTGGCGTCG the PBM binding z-score was 0.576. Sequence CGTCCATGGTCAGAGAGGTCAGTGAATGCCGAGT has a PBM binding z-score of -0.938. In the case of TCTGCTAGTTCAACGATGGTCAGCTAATCTGCTA, the PBM binding z-score is reported as -0.479. Sequence GATACAGGATCAAGGCCAGAGTACGCGTATTGAT has a PBM binding z-score of 0.581. In the case of CATACTGGGCCATTCAGAGGTCATTGATCATATG, the PBM binding z-score is reported as 1.19. ATCTCTAGGTAAACTTCAGTGAAAGATCGATAGA was tested, and the PBM binding z-score was 1.5. In the case of TCGAGTAGGTTAGTCGGGGAATTCAGCCAACATA, the PBM binding z-score is reported as -0.453. In the case of CTACCAAGTTGAACAAGGTCGTTGATTACTATTC, the PBM binding z-score is reported as 0.967. GCTGCTAGGTCAGGTTGGACAGCTAACGGGTACG gave a PBM binding z-score of -0.356. With AATACAGGGTCACCGTAGGCCAGAGTACGCACAG the PBM binding z-score was 1.63.
